Compound activity (PubChem)
Sampled rows, rich in hits. Any-hit rate of the full collection: about 3.5%.
MITF primary = MITF inhibitors, primary screen, biochemical, AlphaScreen, human; Microphthalmia-associated transcription factor (Homo sapiens), O75030; AlphaScreen MITF homodimerization, bead proximity signal; inhibition, % at 2.6 µM; 0.91% of 650,000 active; AID 1259374, 2018; in the data active = inhibition above about 50%
FBW7 act = FBW7 E3 ligase activators, primary screen, biochemical, AlphaScreen, human; normalized activity (activation), % at 26.1 µM; 0.13% of 650,000 active; AlphaScreen FBW7–phospho-cyclin E peptide binding, activator screen; F-box/WD repeat-containing protein 7 (Homo sapiens), Q969H0; in the data active = normalized activity above about 1.9%;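 note: purified mutant Fbw7 with reduced substrate affinity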
Target sequence (Q969H0 whole entry, looked up): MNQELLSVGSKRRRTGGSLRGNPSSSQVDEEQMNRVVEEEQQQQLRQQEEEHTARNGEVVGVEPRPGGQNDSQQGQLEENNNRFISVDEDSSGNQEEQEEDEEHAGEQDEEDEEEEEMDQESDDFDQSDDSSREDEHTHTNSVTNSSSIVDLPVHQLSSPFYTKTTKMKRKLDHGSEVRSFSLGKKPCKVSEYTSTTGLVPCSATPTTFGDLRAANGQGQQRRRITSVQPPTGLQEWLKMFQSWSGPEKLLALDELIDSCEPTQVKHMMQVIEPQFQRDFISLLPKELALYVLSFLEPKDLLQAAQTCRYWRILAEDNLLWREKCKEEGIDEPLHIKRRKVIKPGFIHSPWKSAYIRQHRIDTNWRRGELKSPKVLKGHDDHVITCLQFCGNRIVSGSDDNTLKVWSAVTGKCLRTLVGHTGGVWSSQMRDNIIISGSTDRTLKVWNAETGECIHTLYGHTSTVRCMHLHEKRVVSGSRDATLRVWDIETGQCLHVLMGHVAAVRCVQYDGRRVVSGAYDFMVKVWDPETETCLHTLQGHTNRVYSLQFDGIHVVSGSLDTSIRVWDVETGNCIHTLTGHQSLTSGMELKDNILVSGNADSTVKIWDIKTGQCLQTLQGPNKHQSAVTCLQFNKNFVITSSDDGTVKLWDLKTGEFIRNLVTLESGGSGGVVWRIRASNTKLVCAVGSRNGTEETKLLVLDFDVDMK
GPR151 activ = activators of human GPR151, primary screen, cell-based, PathHunter beta-arrestin, luminescence; G-protein coupled receptor 151 (Homo sapiens), Q8TDV0; activation, % at 11.2 µM; AID 1508602, 2020; 1% of 650,000 active; PathHunter beta-arrestin GPR151 cells; in the data active = activation above about 4.9%
TEAD-YAP block = TEAD-YAP interaction inhibition, primary screen, TEAD-YAP interaction inhibitor project, luminescence, HEK-TIYL cells; inhibition, % at 9.12 µM; TEAD-Gal4/YAP UAS-luciferase luminescence; 1.4% of 640,000 active; AID 1259422, 2018; in the data active = inhibition above about 32%
A number is an active result; – = inactive.

SMILES | MITF primary | FBW7 act | GPR151 activ | TEAD-YAP block
CC(C)N(CCNc1nc(Nc2ccc(-n3ccnc3)cc2)nc2c1ncn2-c1ccccc1)C(C)C | – | – | – | 34
O=C1N[C@H](CO)C(=O)N2CCN(C(=O)c3ccccc3)C[C@H]12 | – | – | – | –
Cc1cccc(CC(=O)Nc2cnn(-c3cccc(C(=O)N4CCNC(=O)CC4)c3)c2)c1 | – | 4.3 | – | –
OC1CCC(Nc2nccc(NCc3cccc(C(F)(F)F)c3)n2)CC1 (stereo not given) | – | – | – | 48
CC1=NN(c2ccc(C(F)(F)F)cc2[N+](=O)[O-])C(=O)C1 | – | – | – | –
COc1ccc(C2Nc3ccccc3C(=O)N2c2ccc3ccccc3c2)cc1 (stereo not given) | – | – | – | 64.4
O=C(Nc1ccc(Cl)c(Cl)c1)c1ccc(F)c(S(=O)(=O)N2CCCc3ccccc32)c1 | – | – | – | 49
CCOC(=O)c1cccc(N2C(=O)C3C4C=CC(C)(O4)C3C2=O)c1 (stereo not given) | – | – | – | –
CS(=O)(=O)N(CC(=O)NC1CCCC1)c1ccc(F)c(Cl)c1 | – | – | – | –
COc1ccc(CC2(CCC(=O)NC3CCc4ccccc43)CCC(=O)N2)cc1OC (stereo not given) | – | – | – | –
O=C(CSC1CC(=O)N(c2cccc(Cl)c2)C1=O)Nc1ccc(F)cc1 (stereo not given) | – | – | – | –
COCCNC(=S)N/N=C/c1cc(OC)c(OC)cc1OC | – | – | – | –
c1ccc(CN2CCC(Nc3ncnc4ccccc34)CC2)cc1 | – | – | – | 33.4
CCOC(=O)C(C)Oc1ccc2c(=O)c(-c3ccc(OC(C)C)cc3)coc2c1 (stereo not given) | – | – | – | –
c1ccc(-n2cnc3c(NCc4nc5ccccc5[nH]4)nc(-c4ccc(N5CCOCC5)nc4)nc32)cc1 | – | – | – | 44
CCOc1ccc(NC(=O)Cc2c[nH]c3ccccc23)cc1 | – | – | – | –
O=C(CN1CCOCC1)n1c2ccccc2c2ccccc21 | – | – | – | –
O=C1CCCC2=C1C(c1cccc(Br)c1)Nc1ccc(C(=O)c3ccccc3)cc1N2 (stereo not given) | – | – | – | 68
O=C(CCS(=O)(=O)c1cc2c(cc1Cl)NC(=O)CO2)Nc1cccc(Cl)c1 | – | – | – | –
COc1cc2nc(-c3ccc(N(C)C)cc3)n(C)c2cc1OC | – | – | – | –
O=C(COc1ccccc1)N1c2ccccc2Sc2ccccc21 | – | – | – | 61.7
COc1ccc(CN2C[C@@H]3C[C@@H](c4cc5ccccc5o4)N4CCC[C@@]34C2=O)cc1 | – | – | – | 77
CC(=O)NC(c1ccc([N+](=O)[O-])cc1)c1ccc2cccnc2c1O (stereo not given) | – | – | – | 84
CC(=O)Nc1cccc(NC(=O)c2ccc(Br)cc2)c1 | – | – | – | –
Cc1oc(C)c2c(=O)cc(-c3ccc(O)c(O)c3)cc(O)c12 | 87 | – | – | –
SMILES | MITF primary | FBW7 act | GPR151 activ | TEAD-YAP block
O=C(c1ccc(F)cc1)N1CCN(c2cc(-n3cccn3)ncn2)CC1 | – | – | – | –
Cc1nc(-c2ccccn2)cc(N2CCCCC2)n1 | – | – | – | 40
COc1ccc(NC(=O)CCC(=O)c2ccc(C(C)C)cc2)cc1 | – | – | – | –
COC(=O)c1c(NC(=O)/C=C/C(=O)O)sc(C)c1-c1cc(C)ccc1C | – | – | – | 42
Cc1ccccc1-c1nc2c3c4c(sc3ncn2n1)CCCCC4 | – | – | – | –
CS(=O)(=O)c1cc(-c2ccnc(Nc3ccc(-n4cnc(-c5ccccn5)n4)cc3)n2)cc(N2CCOCC2)c1 | – | – | – | 89
c1ccc(-c2nc(-c3ccncc3)cc(N3CCCCC3)n2)cc1 | – | – | – | –
OCCNc1nc(N2CCOCC2)nc2c1ncn2-c1ccsc1 | – | – | – | 69
OC(CNCCCN1CCOCC1)COC(c1ccc(F)cc1)c1ccc(F)cc1 (stereo not given) | – | – | – | –
C=CCn1c(SCC(=O)Nc2ccc(C(N)=O)cc2)nc2sc(C)c(C)c2c1=O | – | – | – | –
Cc1ccc(S(=O)(=O)Oc2ccccc2/C=N/NC(N)=S)cc1 | – | – | – | 61
CN(C)CCNS(=O)(=O)c1cc(Cl)ccc1Cl | – | – | – | –
O=C(NC1CC1)c1ccc(-c2nc(NCCN3CCOCC3)c3ncn(-c4ccsc4)c3n2)cc1 | – | – | – | 37
CCc1nnc(NC(=O)c2ccccc2[N+](=O)[O-])s1 | – | – | – | –
COc1ccc(CCNc2nc(-c3ccc(C(=O)NC4CC4)cc3)nc3c2ncn3C2CCCCC2)cc1 | – | – | – | 51
CCCCCNC(=O)CNC(=O)CNC(=O)c1ccccc1 | – | – | – | –
CS(=O)(=O)N(CC(=O)NCC1CCCO1)c1cc(C(F)(F)F)ccc1Cl (stereo not given) | – | – | – | –
COc1cc(Nc2nc(N3CCN(c4ccccn4)CC3)nc3c2ncn3CCN2CCCC2=O)cc(OC)c1OC | – | – | – | 33
FC(F)(F)c1cccc(CNc2ccnc(Nc3ccc(N4CCOCC4)cc3)n2)c1 | – | – | – | 64.3
CCOc1ccc(C(C)=O)cc1CSc1nnc(Nc2ccccc2)s1 | – | – | – | 35
Cc1ccc(NC(=O)/C(=C\c2ccc([N+](=O)[O-])o2)NC(=O)c2ccc(Cl)cc2)cc1 | – | – | – | –
Cc1sc(NC(=O)CSc2nnnn2-c2ccccc2)nc1-c1ccccc1 | – | – | – | –
O=C(O)c1cc(O)c2c(c1)[C@@H]([C@H]1c3cc(C(=O)O)cc(O)c3C(=O)c3c(O[C@H]4O[C@H](CO)[C@@H](O)[C@H](O)[C@H]4O)cccc31)c1cccc(O[C@H]3O[C@H](CO)[C@@H](O)[C@H](O)[C@H]3O)c1C2=O | 121 | – | – | –
COc1ccccc1OCC(=O)NC1CCCCCC1 | – | – | – | –
Cc1cc(C)c2[nH]c(=O)c(CN(CCCO)C(=O)c3cccs3)cc2c1 | – | – | – | –
SMILES | MITF primary | FBW7 act | GPR151 activ | TEAD-YAP block
COc1ccc(/C=C2\N=C(c3cccc([N+](=O)[O-])c3)OC2=O)cc1 | – | – | – | –
Cc1cc(-c2cnc(C)nc2C2CCCN(Cc3ccncc3)C2)on1 (stereo not given) | – | – | – | –
COC(=O)C1=CN(Cc2ccc(Cl)cc2)C=C(C(=O)OC)C1c1ccccc1OC(C)C | – | 2.1 | – | –
COc1ccc(Nc2nnc(SC(C(C)=O)C(C)=O)s2)cc1 | – | – | – | –
CC(=O)c1cn(CC(=O)NCCOc2ccc(Cl)cc2)c2ccccc12 | – | – | – | 40
CC(=O)C1=C(O)C(=O)N(c2nnn(C)n2)C1c1cccs1 (stereo not given) | – | 3.6 | – | –
O=C(NCc1nnc(SCc2ccccc2)o1)c1ccc(F)cc1 | – | – | – | 58
COC(=O)C1=C(OC)C(=O)OC12C=CC(=O)C=C2 | – | – | – | 79.8
CCOC(=O)c1cc(C(C)C)sc1NC(=O)/C=C/C(=O)O | – | – | – | 45
CC(C)(C)c1ccc(C(=O)Nc2ccc(C(=O)Nc3cccc4ccccc34)cc2)cc1 | – | – | – | –
CCN1CCN(c2ncn(-c3ccc(Nc4nccc(-c5cccc(N6CCOCC6)c5)n4)cc3)n2)CC1 | – | – | – | 55
